Experimental data published in PubChem BioAssay AID488784 (Sanford-Burnham Center for Chemical Genomics, 2010).
In all, about 1,000 compounds went through this assay and about 700 (70%) were called active. So high a share suggests a set chosen from earlier hits. Only a sample is shown. Unmarked numbers belong to inactive results. No stated cut-off is given here; in the data, active means inhibition above about 50%; inactive means the rest.

Assay: CASP1-PYCARD signaling inhibition in yeast, confirmatory test, counterassay for NLRP3 inhibitor program, one-dose (AID 488784)
Details: yeast expressing Caspase-1-ASC, luminescence counter screen; at 10 µM; stronger effect = higher value

SMILES	inhibition
O=C(NCc1ccc2c(c1)OCO2)c1c(O)nc2sccn2c1=O	36.7%
Cc1c(C(=O)N2CCCc3ccccc32)oc2ccccc12	49.6%
O=[N+]([O-])c1cccc(/C=N/Nc2ncc(Br)cn2)c1	62.5% (active)
CCOC(=O)c1c(C)[nH]c(C(=O)COc2ccc3c(c2)OCO3)c1C	66.8% (active)
CCc1cc(C(=O)Nc2nnc(C3CC3)s2)sc1C	55.5% (active)
CN(C)c1ccnc2sc(C(=O)c3ccccc3)c(N)c12	70.2% (active)
O=C(Nc1ccc2oc(-c3ccccc3F)nc2c1)c1ccco1	72.2% (active)
O=[N+]([O-])c1c(NCCO)cc(Sc2nc3ccccc3s2)c2nonc12	65.5% (active)
Cn1c(=NC(=O)c2ccco2)sc2cccc(F)c21	25%
Fc1ccccc1-c1cc2cc3c(cc2cn1)OCO3	51% (active)
O=[N+]([O-])/C=C/c1ccc2c(ccn2Cc2ccccc2)c1	99.7% (active)
O=C(Oc1c(-c2ccco2)oc2ccccc2c1=O)c1cccnc1	58.5% (active)
CCCNc1ncnc2sc(C)c(C)c12	50.8% (active)
CC(=NCc1ccc2c(c1)OCO2)C1=C(O)c2ccccc2C1=O	60.2% (active)
CCSc1nc2sc3c(c2c(=O)n1-c1ccc(C)cc1)CCN(C)C3	33.2%
Cc1cc(C(=O)COc2ccc(Br)cc2F)c(C)n1C1CC1	60.1% (active)
Cc1ccc(OCc2nc3ccccc3n2C)cc1	76.5% (active)
Nc1c(-c2cccc(Cl)c2)cnn1-c1cccc([N+](=O)[O-])c1	53% (active)
Cc1ccc(O)c(NC(=O)c2cc(-c3ccco3)on2)c1	61.9% (active)
CC(C)Sc1ncnc2c1cnn2-c1ccccc1	40.6%
O=C(CSc1ccc(-c2ccc(-n3cccn3)cc2)nn1)Nc1ccc([N+](=O)[O-])cc1	11.2%
CC(C)C(=O)N1CCN(CCN=CC2=C(O)CC(c3ccco3)CC2=O)CC1 (stereo unspecified)	55.2% (active)
Oc1c(Cl)cc(Cl)c(Cl)c1Cc1c(O)c(Cl)cc(Cl)c1Cl	99.3% (active)
COc1ccccc1C(=O)Nc1ccc(NC(=O)c2ccco2)c(C)c1	47.5%
CCN(CC)c1ccc(/C=N/Nc2nc(C)cc(C)n2)c(O)c1	55% (active)
COc1cc(N2C(=O)CSC2=S)cc(OC)c1OC	45.7%

SMILES	inhibition
Cc1cc(C)nc(NC(=O)Nc2ccccc2C(F)(F)F)n1	55.5% (active)
COc1ccccc1OCc1nc2ccccc2s1	48.7%
O=C1CSC(=S)N1c1ccc(O)cc1	79.7% (active)
CN=C1C=C/C(=N/N=c2\ccn(O)cc2C)C=C1C	53.3% (active)
Cc1ccc2cccc(S(=O)(=O)N3CCN(c4ccccc4F)CC3)c2n1	52.6% (active)
CC(C)n1c(COc2ccccc2)nc2ccccc21	59.4% (active)
Cn1c(=O)c(C(=O)Nc2ncccn2)c(O)c2ccccc21	49.2%
CC(=O)[C@@]12O[C@@H]1C[C@H]1[C@@H]3CC[C@H]4C[C@@H](O)CC[C@]4(C)[C@H]3CC[C@@]12C	53% (active)
Oc1ccc(Br)cc1/C=N/Nc1ccccn1	37.1%
O=C(CC(O)(C(F)(F)F)C(F)(F)F)Nc1ccc(Cl)c(Cl)c1	99.2% (active)
CCc1noc(C)c1C(=O)Nc1nc2ccc(OC)cc2s1	76.8% (active)
Cc1cc(C)c(/C=C2\C(=O)Nc3ccccc32)[nH]1	40.2%
O=C(Nc1ccc(Oc2ccccc2)cc1)c1ccco1	45.2%
Cc1cccc(NC(=S)NC(=O)c2ccc(Br)o2)c1	76.2% (active)
Cc1ccnc(Nc2nc3ccccc3s2)n1	21.8%
Cc1ccc(-c2nn(C(C)(C)C)c3ncnc(N)c23)cc1	96.3% (active)
CCCN(CC1CC1)C(=S)NC(=O)c1ccccc1Br	53.1% (active)
O=C(Nc1ccccc1Cl)/C(Cl)=C(\Cl)S(=O)c1ccccc1 (stereo unspecified)	98.8% (active)
O=C(CSc1ncnc2c1oc1ccccc12)NC1CCCC1	39.4%
O=C(COc1ccccc1F)Nc1nc(-c2ccccn2)cs1	65% (active)
Cc1ccc(OCc2nc(C#N)c(N3CCCC3)o2)cc1	71.8% (active)
CC1(C)CCSC(/C=C/c2ccccc2)=N1	91.5% (active)
C[C@@H]1C[C@@H]2O[C@H]2/C=C\C=C\C(=O)Cc2c(Cl)c(O)cc(O)c2C(=O)O1	48.6%
Cc1ccc(CSc2nsc(C)c2C#N)cc1	60% (active)
N#Cc1nc(Cc2ccccc2)oc1NCCc1ccccc1	56.8% (active)
